Unmarked numbers belong to inactive results. The rule behind the calls is not given here.
The compounds below were run on HIV-1 nucleocapsid protein NCp7 (binding to TG oligonucleotide) (assay: HIV Nucleocapsid (AID 346;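 note: potency is for inhibitors that block NC binding and lower polarization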)). Settings: HIV-1 NC / fluorescein-TGTGTGTG probe, fluorescence polarization.
In short: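 10 nM TG4xF probe with 100 nM nucleocapsid protein in high-salt Hepes pH 7.5 (250mM NaCl) containing 1uM ZnCl2 and reducing agents. Compound inhibition of binding was read as fluorescein polarization after 1 hr at room temperature.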
`CC(C)NC(=O)N1CC2(CCN(C(=O)c3ccco3)CC2)C1` was tested, and the Potency was > 20 µM. `c1ccc(CNc2ccnc(-c3ccc4c(c3)OCO4)n2)cc1` was tested, and the Potency was > 20 µM. `Cc1noc(C)c1-c1nc(Nc2ccncc2)c2ccccc2n1` was tested, and the Potency was > 20 µM. With `O=c1c(CCc2ccccc2)nc2cncnc2n1-c1ccccc1` the Potency was > 20 µM. For `O=c1c(-c2ccccc2)nc2cnc(Oc3ccccc3)nc2n1C[C@H]1CCCO1`, the Potency was > 20 µM. `N#Cc1cccc(NC(=O)N2CCC3(CC2)CCN(C(=O)c2ccco2)CC3)c1` was tested, and the Potency was > 20 µM. For `N#CCCn1c(=O)c(-c2ccc(Cl)cc2)nc2cnc(Oc3cccc(Cl)c3)nc21`, the Potency was > 4 µM. In the case of `Cn1c(=O)c(-c2ccccc2)nc2cnc(Oc3ccccc3)nc21`, the Potency is reported as > 20 µM. For `N#Cc1cccc(-c2nc3cnc(N4CCOCC4)nc3n(Cc3ccc(F)cc3)c2=O)c1`, the Potency was > 20 µM. For `COc1cccc(-c2cc(NCc3cnc(C)cn3)ncn2)c1`, the Potency was > 20 µM. For `CCNc1ncc2nc(C)c(=O)n(CCC#N)c2n1`, the Potency was > 20 µM. For `COc1ccccc1CNc1cc(-c2ccccc2C)ncn1`, the Potency was > 20 µM. In the case of `CN(C)c1ncc2nc(-c3ccc(F)cc3)c(=O)n(C)c2n1`, the Potency is reported as > 20 µM. With `CS(=O)(=O)Nc1cccc(-c2nc(NC3CC3)c3ccccc3n2)c1` the Potency was > 20 µM. With `O=c1c(-c2ccc(Cl)cc2)nc2cnc(N3CCNCC3)nc2n1Cc1cccs1` the Potency was > 20 µM.

From PubChem BioAssay (NCATS)
Potency is the fitted concentration of half-maximal effect.
